From PubChem BioAssay AID624037 (The Scripps Research Institute Molecular Screening Center, 2012) come the findings set out here.

Screen size: about 360,000 compounds; about 700 (0.19%) were called active. For the sample, actives were picked, then their nearest neighbours and some compounds at random. Unmarked numbers belong to inactive results.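 The calls were made as follows: active = activation above the run's mean over test compounds plus 3 SD (cut at about 23% in these data); inactive = the rest.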

The target of this assay is Muscarinic acetylcholine receptor M5 (Homo sapiens) (UniProt P08912). In words: human M5 muscarinic receptor agonists, primary screen, CHO-K1 cells, Fluo-8 calcium fluorescence (AID 624037).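 Also: signal is peak over basal fluorescence ratio across the kinetic read.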 Particulars: CHO-K1 hM5 cells, at 3 µM, stronger effect = higher value, 0% DMSO wells, 100% maximal acetylcholine response.
Sequence of Muscarinic acetylcholine receptor M5 (Homo sapiens) (P08912 whole entry, looked up): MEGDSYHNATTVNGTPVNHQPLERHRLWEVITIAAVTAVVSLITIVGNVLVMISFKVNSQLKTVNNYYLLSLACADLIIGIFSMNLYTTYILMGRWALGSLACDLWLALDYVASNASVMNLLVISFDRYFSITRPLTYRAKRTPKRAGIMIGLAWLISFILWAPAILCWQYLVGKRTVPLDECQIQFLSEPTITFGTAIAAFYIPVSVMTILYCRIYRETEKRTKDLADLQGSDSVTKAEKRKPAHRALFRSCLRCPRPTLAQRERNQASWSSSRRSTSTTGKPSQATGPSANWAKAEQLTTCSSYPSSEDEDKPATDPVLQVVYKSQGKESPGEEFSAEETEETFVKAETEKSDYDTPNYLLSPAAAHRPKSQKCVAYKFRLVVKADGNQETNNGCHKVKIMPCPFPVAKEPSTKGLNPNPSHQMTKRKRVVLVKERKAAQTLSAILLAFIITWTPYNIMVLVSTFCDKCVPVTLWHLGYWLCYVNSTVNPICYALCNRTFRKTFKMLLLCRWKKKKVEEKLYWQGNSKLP
For the compound `CCCn1c(=O)c2c(C(F)(F)F)cc(-c3cccs3)nc2n(CCC)c1=O`, the activation was -2.81%. For the compound `Oc1ccc(CNc2ccccc2O)cc1`, the activation is 3.67%.

Consider `COc1ccccc1C(=O)NC(CCSC)C(=O)NNC(=O)c1csc(N2CCOCC2)n1` (configuration not stated), for which the activation is -2.2%. Consider `CCCCN(C)CCNC(=O)CSCc1ccc(C)cc1`, for which the activation was -6.02%. Regarding `O=C(Cn1nc(Cc2cccnc2)c2ccccc2c1=O)NCC1CCCO1` (configuration not stated), the activation is 1.65%. Take `O=C(COC(=O)Cc1ccc(Br)cc1)Nc1ccc(N2CCOCC2)cc1`: the activation is 4.95%.

As to `Cn1cc(CNC(=O)c2ccc(OC3CCN(Cc4ccccn4)CC3)cc2)cn1`, the activation was -4.97%. In the case of `Cc1cc(C(=O)NNC(=S)Nc2ccccc2C)cs1`, the activation was -0.42%. For the compound `CCOCCCNC(=S)Nc1ccc2nc(N3CCN(CC)CC3)cc(C)c2c1`, the activation is -4.11%. Regarding `Cc1ccc(C)c(NC(=O)c2ccc(OC(=O)c3ccco3)cc2)c1`, the activation is -2.18%. Next, `COc1ccc(CN(C)C(=S)Nc2ccc(Cl)cc2Cl)cc1`: -4.4%. Next, `Cc1nn(C)cc1N1C(=O)c2cccc3c(N)ccc(c23)C1=O`: 91.9% (active); `CCOc1ccc(CNC(=O)CCC(=O)N2CCSc3ccccc32)cc1`: 3.47%.

For `c1ccc(C(=NNc2nc3ccccc3s2)c2ccccn2)cc1`, the activation was 58.8% (active). For `CCOc1ccc(Cn2nnc(C(=O)NCc3ccccc3)c2N)cc1`, the activation is 34.7% (active).

On to `CC(C)C[C@H]1CNC(=S)N1C[C@H]1CCCN1C[C@H](Cc1ccc(O)cc1)N1C[C@H](Cc2ccc(O)cc2)N(CC2CCCCC2)C1=S`, for which the activation was -1.54%.

For `Cc1ccccc1C(=O)NCCN=C1NS(=O)(=O)c2ccccc21`, the activation is -1.12%. Next, `Cc1ccc(S(=O)(=O)N2C[C@H]3n4c(=O)ccc(=O)n4C[C@H](OC(=O)NC4CCCC4)[C@@]3(O)C2)cc1`: 0.5%; `CCc1sc(C(=O)N2CCN(CC(=O)Nc3cccc(F)c3)CC2)cc1C`: -3.37%; `O=C(/C=C(O)/C=C/c1ccc(O)cc1)/C=C/c1ccc(O)cc1`: 156% (active). Next, `COc1cccc(CNc2nc(NCc3cccs3)nc3ccsc23)c1`: 27.2% (active); `CC1CN(c2cc(=O)n(Cc3ccc(F)cc3)c(=O)[nH]2)CC(C)O1` (configuration not stated): 1.48%; `Cn1c(=O)[nH]c(=O)c2c1[nH]c(=S)n2Cc1ccccc1`: -2.82%. As to `CN(Cc1ccccc1)C(=O)COC(=O)/C=C/c1ccc2c(c1)OCO2`, the activation is 0.5%. Next, `O=C(O)c1ccn(COc2ccc(Br)cc2)n1`: -0.71%; `Cc1cc2nc3c(=O)n(Cc4ccccc4)c(=O)[nH]c3nc2cc1N`: 86.1% (active). For the compound `O=C1C(Sc2cccc(F)c2)=C[C@@]2(O)CC[C@@H](O)[C@]1(Sc1cccc(F)c1)[C@H]2O`, the activation was -1.89%.

Consider `O=C(Cn1cnc2c(OCc3ccccc3)ncnc21)NCc1nc2ccccc2[nH]1`, for which the activation was -0.16%. Under `COCC1CCCN(C(=O)c2ccc3oc(C(C)C)nc3c2)C1` (configuration not stated) stands -5.48%; under `CCC1CCCCN1S(=O)(=O)Cc1ccccc1Cl` (configuration not stated), -4.8%; under `C=CCNc1nnc(SCC(=O)N2CCCCC2)c2ccccc12`, -0.35%. As for `O=C(/C=C/Nc1ccc(S(=O)(=O)Nc2cnc3ccccc3n2)cc1)c1cccnc1`, the activation was -3.4%. Under `CCn1cc(C(=O)NCC2COc3ccccc3O2)c2cc(OC)c(OC)cc2c1=O` (configuration not stated) stands 1.23%. Under `O=C(CN(C(=O)CCC(=O)Nc1nccs1)c1ccc(F)cc1)NCc1ccc2c(c1)OCO2` stands -1.79%; under `COc1ccc(Cl)cc1S(=O)(=O)N1CCC(O)(c2ccc(Cl)cc2)CC1`, -0.77%. Next, `CCCCC[C@H]1CN(C2CCCCC2)C(=O)[C@@H]1CC(=O)NCc1ccc(OC)cc1`: -4.19%; `Cc1nc(C(=O)NCc2ccccc2)sc1C1(C)CC(c2cccnc2)=NO1` (configuration not stated): 25.4% (active). Consider `CCCCC(=O)NNC(=S)NC(=O)C(c1ccccc1)c1ccccc1`, for which the activation was 76.2% (active). For `Cc1ccc(CNC(=O)c2cccc3c2C(=O)c2ccc(N4CCC(C)CC4)cc2S3(=O)=O)cc1`, the activation was 4.93%. Next, `CCn1c(CNc2ccc(OC)cc2)nnc1SCC(=O)c1ccc(OC)cc1`: -9.07%; `Nc1c(C(=O)c2cccs2)sc2nsc(SCCN3CCCCC3)c12`: 121% (active).

Regarding `Cc1nc(C)c2c(c1C(F)(F)F)-c1ccccc1C2(F)F`, the activation was -0.42%. Next, `CCCCCCCCNS(=O)(=O)CCNC1CCCCC1`: 2.22%; `Cc1occc1C(=O)NC1CCCN(Cc2ccc(CC(C)C)cc2)C1` (configuration not stated): -1.97%; `Nc1ccn(C2CC(O)C(CO)O2)c(=O)n1` (configuration not stated): 10.7%.

For the compound `CCC(=O)c1ccc(OCC(=O)N(CC)CC2COc3ccccc3O2)cc1` (configuration not stated), the activation is -1.18%. Next, `CCN(CC)CCCC(C)n1c2nc(=O)[nH]c(=O)c-2nc2cc(Cl)ccc21` (configuration not stated): 438% (active). Under `CCn1c(-c2ccoc2C)n[nH]c1=S` stands -2.69%.

For the compound `COc1ccc(CCNC(=S)N2CCN(S(=O)(=O)c3ccc(F)cc3)CC2)cc1`, the activation is -3.34%.

On to `Cc1ccccc1N(C(=O)Cc1cccs1)C(C(=O)NC1CCCCC1)c1cn(C)nc1C` (configuration not stated), for which the activation is -1.99%. Under `Cc1ccccc1N/C(SCc1ccc(Cl)cc1)=C(/C#N)C(N)=O` stands -7.05%; under `COc1ccc(NC(=S)NCc2cccs2)c(OC)c1`, -3.29%.

As for `CN(C)/C=C/C(=O)c1cnc2sccn2c1=O`, the activation is -2.29%. As to `COc1ccc(NC(=O)CN2C(=O)COc3ccc(S(=O)(=O)N4CCOCC4)cc32)c(OC)c1`, the activation is 0.4%. On to `CCCC(C)C(=O)Nc1ccc(NC(C)=O)cc1` (configuration not stated), for which the activation was 0.87%. Consider `Cc1occc(=O)c1OCc1c(Cl)cccc1Cl`, for which the activation is -4.28%. For the compound `Cc1ccc(O)c(NC(=S)NC(=O)COc2ccc(Br)cc2)c1`, the activation was 31.2% (active).
